Data: PubChem BioAssay AID602179 (National Center for Advancing Translational Sciences (NCATS), 2012)
The campaign covered roughly 390,000 compounds. About 360 (0.092%) were called active. Calls follow the shape of the dose curve; as a rule, active = well fitted inhibition curve with a large enough effect; inconclusive = small, poorly fitted or top-dose-only effect; inactive = no such curve, though single readings can be large or run the other way. Only a selection was taken, and actives are over-represented in it overall.

The compounds below were run against Isocitrate dehydrogenase [NADP] cytoplasmic (Homo sapiens) (UniProt O75874) (assay: qHTS for Inhibitors of mutant isocitrate dehydrogenase 1 (IDH1): qHTS). Settings: IDH1-R132H enzyme, NADPH consumption, diaphorase/resazurin fluorescence; series mostly up to 76.6 µM; activity change, negative = inhibition: at the top concentration.
Isocitrate dehydrogenase [NADP] cytoplasmic (Homo sapiens), sequence (O75874 whole entry R132H, stated change not applied): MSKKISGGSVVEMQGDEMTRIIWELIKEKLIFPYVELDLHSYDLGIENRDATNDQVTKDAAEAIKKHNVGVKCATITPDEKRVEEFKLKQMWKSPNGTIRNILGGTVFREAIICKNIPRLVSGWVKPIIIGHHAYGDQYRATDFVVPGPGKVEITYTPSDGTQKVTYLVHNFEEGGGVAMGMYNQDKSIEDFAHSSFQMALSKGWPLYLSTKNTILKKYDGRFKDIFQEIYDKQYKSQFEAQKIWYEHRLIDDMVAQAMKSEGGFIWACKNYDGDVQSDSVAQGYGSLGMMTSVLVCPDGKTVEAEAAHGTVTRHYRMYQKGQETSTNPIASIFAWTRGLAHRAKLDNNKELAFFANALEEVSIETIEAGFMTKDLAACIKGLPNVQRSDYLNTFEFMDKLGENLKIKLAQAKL
Procedure, shortened: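 IDH1-R132H (0.5 ug/mL dispensed) in pH 7.5 Tris buffer was preincubated 30 min with compound, then given a substrate mix of 0.016 mM NADPH and 2 mM alpha-KG for 80 min at room temperature; remaining NADPH was read by diaphorase/resazurin fluorescence.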
% is scaled to controls: 0 for no effect and ±100 for the full control effect.
Also: nearly all actives have a fitted effect of over 65% in size.

Activity change, negative = inhibition, inactive:
COc1ccc(CCNC(=O)CCc2c(C)nc3c(c(C)nn3-c3ccc(C)c(C)c3)c2C)c(OC)c1OC -2.76%, CCOc1cc(-c2nnc(SCC(=O)NC3CCCC3)nc2-c2ccc(OC)c(OCC)c2)ccc1OC -5.74%, COc1cc(OC)c(C2C=C(C(=O)O)Nc3ncnn32)cc1OC (configuration not stated) -1.93%, CCc1ccc(CNC(=O)c2cc3c(=O)n(CC)c4ccccc4c3s2)cc1 -6.61%, Cc1ccc(NC(=O)CSc2nnc3[nH]c(=O)cc(C)n23)cc1Cl -5.19%, CN(C)c1ccc(C(CNS(=O)(=O)c2cc(F)ccc2F)N2CCOCC2)cc1 (configuration not stated) 0%, COc1cc2nc(SCC(=O)Nc3ccccc3F)n3nc(-c4ccccc4)nc3c2cc1OC 0%, O=c1[nH]cnc2c1c(-c1ccccc1)cn2-c1ccc(F)cc1 -0.586%, O=C1Cc2cc(S(=O)(=O)Nc3ccc(OC(F)(F)F)cc3)cc3c2N1CCC3 9.9%, Cc1cc(C)c2oc(C(=O)Nc3ccc(S(=O)(=O)N(C)c4ccccc4)cc3)cc(=O)c2c1 1.76%, CCc1ccc(C2C(C(=O)Nc3ccccc3)=C(C)Nc3c(C(=O)Nc4ccc(C)cc4)cnn32)cc1 (configuration not stated) -18.3%, CCCN(CCC)C(=O)Cn1c(=O)n(-c2ccc(Cl)cc2)c(=O)c2c3c(sc21)CCCCC3 3.66%, COCCNC(=O)c1ccc2c(c1)N(Cc1cccc(Cl)c1)C(=O)c1ccccc1S2(=O)=O -14.2%, CCN(CCCNC(=O)Cn1ncc2c3ccccc3n(C)c2c1=O)Cc1ccccc1 1.64%, CCN(CC)C(=O)CSc1nc2ccsc2c(=O)n1Cc1ccccc1Cl 8.23%, CCC(=O)N1N=C(c2ccc(OC)cc2)CC1c1cn(-c2ccccc2)nc1-c1cccs1 (configuration not stated) 6.3%, CCOc1ccc(NC(=O)c2c(NCc3cccc(OC)c3OC)sc3c2CCC3)cc1 -16.2%, COc1ccc(-c2nc(C)c(CCNC(=O)c3ccc(C(F)(F)F)cc3)s2)cc1OC 4.38%, CCCn1c2ccccc2c2cnn(CC(=O)N(CC)c3cc(C)ccc3C)c(=O)c21 -8.48%, COc1ccc(N2C(=O)CSC23C(=O)N(Cc2cccc(F)c2)c2ccccc23)cc1Cl (configuration not stated) -7.21%, COc1ccc(CNC(=O)CSc2nc3ccccc3nc2Cc2ccccc2)cc1 10.4%, O=C(Cn1c(=O)nc(-c2ccccc2)c2cc(Cl)ccc21)NCc1ccc(Cl)cc1 -8.72%, CCOc1ccc(CNC(=O)c2ccc3c(c2)nnn3C2CCCC2)cc1 -1.82%, COc1ccc(Cl)cc1NC(=O)CCn1c(=O)c2cccn2c2ccccc21 15.1%, CCOc1cccc(C(=O)Nc2nnc(S(=O)(=O)N(C)c3ccc(C)cc3)s2)c1 0%, Cc1cc(C)cc(OCC(=O)Nc2nc(-c3ccc(F)cc3)ns2)c1 -3.14%, CCC1(C)CC(=O)c2c(ccc3oc(C(=O)Nc4ccc(C(C)=O)cc4)c(C)c23)O1 (configuration not stated) 15.7%
